ATG4B inh = ATG4B (human) cysteine protease inhibition | inhibition, % at 8.33 µM | ATG4B cleavage of LC3-PLA2, NBD-HPC fluorescence, 1 h | AID 504462 | 340,000 compounds, 0.51% hits | Q9Y4P1; in the data active means inhibition above about 40%
Target sequence (Q9Y4P1 whole entry, looked up): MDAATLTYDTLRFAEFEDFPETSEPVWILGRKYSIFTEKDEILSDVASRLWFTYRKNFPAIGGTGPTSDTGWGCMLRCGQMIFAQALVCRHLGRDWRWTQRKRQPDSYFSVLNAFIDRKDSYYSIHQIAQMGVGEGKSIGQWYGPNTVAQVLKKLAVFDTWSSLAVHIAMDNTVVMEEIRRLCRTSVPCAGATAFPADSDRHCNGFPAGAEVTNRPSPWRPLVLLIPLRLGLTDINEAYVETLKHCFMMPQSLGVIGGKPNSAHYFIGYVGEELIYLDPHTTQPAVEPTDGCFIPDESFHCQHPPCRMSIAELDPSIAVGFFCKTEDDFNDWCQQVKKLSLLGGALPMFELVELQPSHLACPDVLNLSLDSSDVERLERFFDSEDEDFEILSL
Neddyl block = inhibitors of human cullin neddylation; TR-FRET cullin neddylation, biochemical; inhibition, % at 25 µM; 360,000 compounds, 0.58% hits; in the data active means inhibition above about 36%
Rin1 Abl inh = human Rin1-Abl interaction inhibition. 360,000 compounds, 0.4% hits. TR-FRET Rin1/Abl binding, biochemical. P00519+Q13671. inhibition, % at 7.35 µM; in the data active means inhibition above about 5%, passing the limit was not always enough
SUMO1-SIM PPI = SUMO1-SIM interaction modulation. P63165. SUMO1 binding to a labelled peptide, TR-FRET, 1 h. inhibition, % at 20 µM. 360,000 compounds, 0.33% hits; in the data active means inhibition above about 37%
ATG4B conf = ATG4B (human) inhibition, single-dose confirmed. shares compounds with ATG4B inh. ATG4B protease fluorescent substrate cleavage assay. inhibition, % at 8.33 µM. 320 compounds, 92% hits. AID 504757; in the data active means inhibition above about 39%
PLA2 counter = PLA2 (human) inhibition in ATG4B counter-screen; purified PLA2, NBD-C6-HPC fluorescence, 45 min; inhibition, % at 8.33 µM; shares compounds with ATG4B inh; 1,600 compounds, 66% hits; in the data active means inhibition above about 50%
* hit, by the source's call. Rows were chosen to be rich in hits. Some 1.7% of all compounds tested hit in one or more screens of this group.

Results for Clc1ccc(CSc2nnc(-c3ccccn3)n2Cc2ccco2)c(Cl)c1 ?
ATG4B inh: 41*; Neddyl block: 3; Rin1 Abl inh: -5; SUMO1-SIM PPI: 1; PLA2 counter: 55*

What do the screens show for `O=C(N/N=C/c1ccccc1Cl)c1nc2ccc([N+](=O)[O-])cc2c(=O)[nH]1`?
ATG4B inh: 41*; Neddyl block: -25; Rin1 Abl inh: 4; SUMO1-SIM PPI: 3; ATG4B conf: 66*; PLA2 counter: 43

How did Cc1sc2nc(C3CC3)nc(SCC(=O)N3CCc4ccccc4C3)c2c1C do in these assays?
ATG4B inh: 37; Neddyl block: -3; Rin1 Abl inh: -4; SUMO1-SIM PPI: 2

Results for O=C(COC(=O)c1cnccn1)NCCc1ccc(Cl)cc1 ?
ATG4B inh: 0; Neddyl block: -4; Rin1 Abl inh: 4; SUMO1-SIM PPI: 6

Results for Cc1ccc(S(=O)(=O)N2C[C@H]3C(=O)C[C@@H](c4ccccc4F)N(S(=O)(=O)c4ccc(C)cc4)[C@H]3C[C@H]2c2ccccc2F)cc1 ?
Neddyl block: -1; Rin1 Abl inh: 5; SUMO1-SIM PPI: 4

How did CC1CC(C)CN(C(=O)c2ccc(S(=O)(=O)N3CC(C)CC(C)C3)cc2)C1 (centres undefined) do in these assays?
ATG4B inh: 51*; Neddyl block: -5; Rin1 Abl inh: 1; SUMO1-SIM PPI: 0; PLA2 counter: 66*

What do the screens show for `CC1CCN(C(=O)c2ccc3ccccc3c2)CC1`?
ATG4B inh: 1; Neddyl block: 4; Rin1 Abl inh: -2; SUMO1-SIM PPI: -9

How did Cc1ccc(C)c(NC(=O)CCC(=O)N/N=C/c2ccc3c(c2)OCO3)c1 do in these assays?
ATG4B inh: 1; Neddyl block: 6; Rin1 Abl inh: -2; SUMO1-SIM PPI: -6

How did COC(=O)c1ccccc1NC1=C/C(=N\S(=O)(=O)c2cccs2)c2ccccc2C1=O do in these assays?
ATG4B inh: -9; Neddyl block: -25; Rin1 Abl inh: -4; SUMO1-SIM PPI: -2

Results for CN(C)CCCNC(=O)C[C@H]1C[C@H](C(=O)N2CCCCC2)[C@@]2(CCc3ccccc3)c3[nH]c4cc(-c5ccco5)ccc4c3CCN2C1=O ?
Rin1 Abl inh: -2; SUMO1-SIM PPI: -91

How did O=C(NCc1cccc(Cl)c1)c1ccc(CS(=O)Cc2ccccc2Cl)o1 (centres undefined) do in these assays?
ATG4B inh: 69*; Neddyl block: -5; Rin1 Abl inh: -6; SUMO1-SIM PPI: 5; PLA2 counter: 69*

How did CCCCCC(=O)Nc1ccccc1N1CCN(c2ccccc2)CC1 do in these assays?
ATG4B inh: 41*; Neddyl block: 10; Rin1 Abl inh: 0; SUMO1-SIM PPI: 2; ATG4B conf: 51*; PLA2 counter: 44

What do the screens show for `CCc1nc2ccc(C(=O)Nc3cccc(NS(C)(=O)=O)c3)cn2c1N(CC)CCOC`?
Neddyl block: 4; Rin1 Abl inh: -2; SUMO1-SIM PPI: -4

What do the screens show for `NS(=O)(=O)c1cccc(NC(=O)c2cccc(N3C(=O)c4ccccc4C3=O)c2)c1`?
ATG4B inh: -5; Neddyl block: -28; Rin1 Abl inh: 2; SUMO1-SIM PPI: -17

Results for Cc1cc(N=Nc2ccccc2)cc(C)c1NC(=O)C(F)(F)F ?
ATG4B inh: -4; Neddyl block: -15; Rin1 Abl inh: 4; SUMO1-SIM PPI: -15

Results for Cc1cc(C)n2c(NC3CCCC3)c(-c3ccc(F)cc3)nc2n1 ?
Neddyl block: 15; SUMO1-SIM PPI: 0

How did CCOC(=O)C(C)Sc1nnc2c3ccccc3n(C)c2n1 (centres undefined) do in these assays?
ATG4B inh: -10; Neddyl block: -72; Rin1 Abl inh: -5; SUMO1-SIM PPI: -20

How did CC(C)CCOc1ccc(/C=C2\CCn3c2nc2cc(C(=O)O)ccc2c3=O)cc1 do in these assays?
ATG4B inh: 97*; Rin1 Abl inh: -1; SUMO1-SIM PPI: -8; PLA2 counter: 92*

Results for FC(F)(F)c1cccc(NC(=S)NCc2ccccc2)c1 ?
ATG4B inh: 59*; Neddyl block: -2; Rin1 Abl inh: 0; SUMO1-SIM PPI: -2; PLA2 counter: 62*

Results for Cc1cc(Nc2ccc(Cl)cc2)nc(NCc2ccccc2)n1 ?
ATG4B inh: 44*; Rin1 Abl inh: 0; SUMO1-SIM PPI: 3; ATG4B conf: 69*; PLA2 counter: 38

Screening results from PubChem BioAssay.
